Measured values reported in PubChem BioAssay.
Activity calls are given as the source filed them.

How the values were obtained:
[1] = optical density shifts of acrAB sulA E. coli – strain DRC41, OD650, 48 h, E. coli filamentation inducer project, primary screen (AID 1152); settings: higher = more signal, called active from +8 up or from −8 down;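 also: E. coli MC1000 strain DRC41 lacking acrAB efflux pump and sulA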
[2] = probe aLefty1 binding on compound microarray – biochemical, small-molecule microarray, 635/667 nm fluorescence, primary screen (AID 1153); settings: higher = more signal;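 also: score merges spot fluorescence with signal-to-noise ratio from the scanned slide images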
[3] = plasmodial surface anion channel blockers, osmotic lysis – cell-based, P. falciparum Indochina, OD700, 1 h, primary screen (AID 1154); settings: P. falciparum Indochina infected RBC osmotic lysis, higher = more signal, called active from +8 up or from −8 down
[4] = plasmodial surface anion channel blockers, osmotic lysis – cell-based, P. falciparum Indochina, OD700, 2 h, primary screen (AID 1155);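 also: lysis reports solute entry through the parasite surface anion channel PSAC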; settings: P. falciparum Indochina infected erythrocytes, higher = more signal, called active from +8 up or from −8 down
[5] = changes in parasitized red cell lysis, either direction – P. falciparum Indochina, OD700, 3 h, PSAC antagonist project, primary screen (AID 1156); settings: P. falciparum-infected erythrocytes, osmotic lysis, higher = more signal, called active from +8 up or from −8 down
[6] = plasmodial surface anion channel blockers, osmotic lysis – cell-based, P. falciparum Indochina, OD700, 18 h, primary screen (AID 1157); settings: P. falciparum Indochina infected erythrocytes, osmotic lysis OD700, 18 h; higher = more signal, called active from +8 up or from −8 down
[7] = S6 kinase pathway phospho-S6 level changes – cell-based, A549, cytoblot, luminescence, serum-stimulated, primary screen (AID 1158); settings: 5 h, higher = more signal;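 also: serum-stimulated A549 lung adenocarcinoma cells; signal is phosphorylated S6 detected by cytoblot immunostaining with HRP secondary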
[8] = target: NADPH oxidase 2 (Homo sapiens) (UniProt P04839); experiment: compounds shifting NOX2 Amplex Red fluorescence – cell-based, HEK293-NOX2, PMA-stimulated, NOX inhibitor project, primary screen (AID 1159); settings: 45 min, higher = more signal, called active from +8 up or from −8 down; also: test concentration not given here
Sequence of NADPH oxidase 2 (Homo sapiens) (P04839 whole entry, looked up): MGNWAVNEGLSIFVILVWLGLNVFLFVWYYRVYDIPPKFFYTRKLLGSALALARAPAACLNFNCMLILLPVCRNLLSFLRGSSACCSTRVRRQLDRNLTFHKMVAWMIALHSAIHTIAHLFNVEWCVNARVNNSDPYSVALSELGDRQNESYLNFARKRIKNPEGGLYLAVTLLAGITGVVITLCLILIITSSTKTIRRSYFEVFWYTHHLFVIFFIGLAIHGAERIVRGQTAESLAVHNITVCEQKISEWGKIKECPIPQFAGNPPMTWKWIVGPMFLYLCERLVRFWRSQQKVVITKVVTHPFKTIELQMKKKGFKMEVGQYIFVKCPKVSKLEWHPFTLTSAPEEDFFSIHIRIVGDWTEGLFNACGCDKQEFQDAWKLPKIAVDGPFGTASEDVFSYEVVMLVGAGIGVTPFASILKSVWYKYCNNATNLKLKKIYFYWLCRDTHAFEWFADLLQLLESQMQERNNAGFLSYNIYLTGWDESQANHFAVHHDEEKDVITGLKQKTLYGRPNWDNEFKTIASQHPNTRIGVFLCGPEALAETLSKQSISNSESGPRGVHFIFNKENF

[9] = target: NADPH oxidase 4 (Homo sapiens) (UniProt Q9NPH5); experiment: compounds shifting NOX4 Amplex Red fluorescence – cell-based, HEK293-NOX4, tetracycline-induced, NOX inhibitor project, primary screen (AID 1160); settings: HEK293-NOX4, Amplex Red H2O2 fluorescence, 45 min; higher = more signal, called active from +8 up or from −8 down
Sequence of NADPH oxidase 4 (Homo sapiens) (Q9NPH5 whole entry, looked up): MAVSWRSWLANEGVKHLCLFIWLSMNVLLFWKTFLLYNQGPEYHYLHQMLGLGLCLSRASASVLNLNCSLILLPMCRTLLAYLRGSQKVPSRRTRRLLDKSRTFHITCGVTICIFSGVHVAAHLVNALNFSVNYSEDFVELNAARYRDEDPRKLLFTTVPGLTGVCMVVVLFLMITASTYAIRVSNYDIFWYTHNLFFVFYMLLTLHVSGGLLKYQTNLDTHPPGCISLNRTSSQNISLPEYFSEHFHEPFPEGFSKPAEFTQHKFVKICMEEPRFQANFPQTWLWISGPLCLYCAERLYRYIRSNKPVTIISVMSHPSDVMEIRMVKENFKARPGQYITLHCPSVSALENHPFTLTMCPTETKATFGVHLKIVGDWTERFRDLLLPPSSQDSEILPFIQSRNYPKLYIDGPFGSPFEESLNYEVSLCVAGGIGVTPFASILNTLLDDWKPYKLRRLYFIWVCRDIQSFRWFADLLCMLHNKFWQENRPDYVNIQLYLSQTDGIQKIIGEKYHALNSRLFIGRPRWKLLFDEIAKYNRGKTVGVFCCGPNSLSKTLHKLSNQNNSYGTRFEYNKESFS

[10] = target: NADPH oxidase 5 (Homo sapiens) (UniProt Q96PH1); experiment: compounds shifting NOX5 Amplex Red fluorescence – cell-based, HEK293-NOX5, NOX inhibitor project, primary screen (AID 1161); settings: HEK293-NOX5, ionomycin, 45 min, higher = more signal
Sequence of NADPH oxidase 5 (Homo sapiens) (Q96PH1 whole entry, looked up): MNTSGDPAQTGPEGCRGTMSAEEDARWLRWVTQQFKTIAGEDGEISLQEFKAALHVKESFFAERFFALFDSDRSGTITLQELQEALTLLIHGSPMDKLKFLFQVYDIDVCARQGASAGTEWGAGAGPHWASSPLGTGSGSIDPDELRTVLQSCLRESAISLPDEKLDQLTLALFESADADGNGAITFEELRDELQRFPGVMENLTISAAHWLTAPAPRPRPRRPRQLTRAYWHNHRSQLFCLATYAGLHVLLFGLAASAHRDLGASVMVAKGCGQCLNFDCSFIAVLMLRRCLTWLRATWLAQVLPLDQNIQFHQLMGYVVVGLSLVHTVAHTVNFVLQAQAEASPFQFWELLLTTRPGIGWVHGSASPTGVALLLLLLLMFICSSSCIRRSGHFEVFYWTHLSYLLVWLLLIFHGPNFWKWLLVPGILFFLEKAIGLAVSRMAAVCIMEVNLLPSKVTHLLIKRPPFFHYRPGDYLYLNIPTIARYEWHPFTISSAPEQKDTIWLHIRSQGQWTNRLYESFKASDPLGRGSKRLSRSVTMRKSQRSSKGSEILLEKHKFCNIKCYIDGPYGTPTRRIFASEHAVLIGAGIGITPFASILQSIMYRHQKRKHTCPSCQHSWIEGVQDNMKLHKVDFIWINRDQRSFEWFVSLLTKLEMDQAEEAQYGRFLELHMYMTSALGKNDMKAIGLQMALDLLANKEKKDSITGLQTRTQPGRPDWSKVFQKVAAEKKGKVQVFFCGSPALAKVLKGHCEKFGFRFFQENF

[11] = compound effects on lung adenocarcinoma cell viability – A549, calcein-AM fluorescence, 48 h, basal, profiling panel (AID 1162); settings: higher = more signal; also: test concentration not given here
[12] = compound effects on differentiated 3T3-L1 adipocyte viability – cell-based, 3T3-L1 adipocytes, calcein-AM fluorescence, 48 h, basal, profiling panel (AID 1163); settings: 3T3-L1 adipocytes viability, higher = more signal; also: test concentration not given here
[13] = compound effects on hepatocellular carcinoma cell viability – HepG2, calcein-AM fluorescence, 48 h, basal, profiling panel (AID 1164); settings: higher = more signal; also: test concentration not given here
[14] = compound effects on multiple myeloma cell viability – MM1S, calcein-AM fluorescence, 48 h, basal, profiling panel (AID 1165); settings: higher = more signal;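 also: viability of MM1S multiple myeloma cells under basal unstimulated conditions; test concentration not given here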
[15] = calcein-AM signal in unstimulated myeloma cells – cell-based, calcein-AM fluorescence, 48 h, PK04 Diversity Set, profiling panel (AID 1166); settings: RPMI8226 myeloma viability, higher = more signal;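 also: cells grown under basal conditions without added stimulus; test concentration not given here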
[16] = JC-1 mitochondrial signal, unstimulated HepG2 cells – cell-based, JC-1 fluorescence, 24 h, 100 nL compound, profiling panel (AID 1167); settings: HepG2 mitochondrial potential, higher = more signal; also: test concentration not given here
[17] = JC-1 mitochondrial signal, unstimulated adipocytes – cell-based, JC-1 fluorescence, 3T3-L1 adipocytes, 24 h, 100 nL compound, profiling panel (AID 1168); settings: JC-1 mitochondrial fluorescence, higher = more signal, called active from +8 up or from −8 down; also: test concentration not given here
[18] = JC-1 mitochondrial signal, unstimulated myeloma cells – cell-based, JC-1 fluorescence, RPMI8226, 24 h, 100 nL compound, profiling panel (AID 1169); settings: JC-1 mitochondrial potential fluorescence, higher = more signal; also: test concentration not given here
[19] = JC-1 mitochondrial signal, unstimulated MM1S myeloma – cell-based, JC-1 fluorescence, 24 h, 100 nL compound, profiling panel (AID 1170); settings: MM1S mitochondrial potential, higher = more signal; also: test concentration not given here
[20] = resazurin metabolic signal in A549 cells – cell-based, resazurin fluorescence, 24 h, PK04 Diversity Set, profiling panel (AID 1171); settings: A549 viability, higher = more signal, called active from +8 up or from −8 down; also: test concentration not given here

SMILES	z-score [1]	composite z-score [2]	z-score [3]	z-score [4]	z-score [5]	z-score [6]	z-score [7]	z-score [8]	z-score [9]	z-score [10]	z-score [11]	z-score [12]	z-score [13]	z-score [14]	z-score [15]	z-score [16]	z-score [17]	z-score [18]	z-score [19]	z-score [20]
COC(=O)CC=C[C@@H](C)[C@@H](C=NOC(C)CN1CCCc2nc(C)c(C)cc21)OC (stereo not given in full)	-0.4 (inactive)	-0.202	0.378 (inactive)	0.633 (inactive)	-0.17 (inactive)	0.538 (inactive)	-0.77	-0.0618 (inactive)	-0.14 (inactive)	0.372	0.756	-0.274	0.125	0.0457	0.142	-0.16	0.111 (inactive)	-0.194	-0.259	-0.399 (inactive)
CO[C@@H]1COC(=O)CC=C[C@@H](C)[C@@H]2C=C[C@H](O)[C@@H](COC(=O)CC=C[C@H]1C)O2	0.988 (inactive)	-0.0984	0.872 (inactive)	-0.28 (inactive)	0.178 (inactive)	-0.213 (inactive)	1.2	0.262 (inactive)	1.18 (inactive)	0.589	1.26	0.392	0.764	0.425	0.448	0.598	0.967 (inactive)	-0.31	0.658	0.0324 (inactive)
COC(=O)C1=C(C)N(Cc2ccccc2)[C@]23O[C@](C(=O)OC)(C(=O)N2[C@@H]1c1ccccc1)C(C(=O)OC)=C3C(=O)OC	0.214 (inactive)	0.0774	2.05 (inactive)	-0.468 (inactive)	0.323 (inactive)	-1.52 (inactive)	2.22	0.826 (inactive)	0.109 (inactive)	2.03	-0.321	1.48	0.0331	-1.45	-3.2	0.483	0.725 (inactive)	-0.256	-0.239	-0.645 (inactive)
COC(=O)CC=C[C@@H](C)[C@@H](C=NO[C@@H](C)c1cc(-c2c(C)cc(C)cc2C)no1)NS(=O)(=O)c1ccc(C)cc1	-0.466 (inactive)	0.0437	1.34 (inactive)	-0.745 (inactive)	0.971 (inactive)	-1.89 (inactive)	1.13	-0.868 (inactive)	-0.115 (inactive)	-1.47	-0.985	0.885	-0.145	0.236	-1.75	-0.189	-1.08 (inactive)	0.634	-0.147	0.298 (inactive)
Cc1ccc(S(=O)(=O)N[C@H]2COC(=O)CC=C[C@@H](C)COC(=O)CC=C[C@@H]2C)cc1	0.142 (inactive)	-0.296	0.866 (inactive)	-0.162 (inactive)	-0.424 (inactive)	-0.014 (inactive)	-0.41	0.225 (inactive)	0.684 (inactive)	0.238	0.409	-0.203	0.0995	0.0438	0.219	0.247	-0.393 (inactive)	-0.0798	-0.197	0.258 (inactive)
C[C@@H](c1ccccc1)N1C(=O)[C@H]2[C@H]3[C@H](O)[C@H](O)CC(=NO[C@@H]4O[C@H](CO)[C@@H](O)[C@H](O)[C@H]4O)[C@@H]3CC[C@H]2C1=O	0.387 (inactive)	-0.0272	-0.091 (inactive)	-0.076 (inactive)	-0.698 (inactive)	-0.137 (inactive)	-0.689	-0.119 (inactive)	0.552 (inactive)	0.0309	-0.57	0.698	-0.943	0.21	-0.253	-0.688	0.418 (inactive)	-0.206	-0.189	-0.644 (inactive)
CCOC(=O)[C@H](Cc1ccccc1)NC(=O)CCC1CC(OC(=O)NCCc2ccc(F)cc2)CC2(CCCC(COC(=O)NCc3ccccc3)O2)O1 (stereo not given in full)	-0.713 (inactive)	-0.152	-0.623 (inactive)	-0.567 (inactive)	-0.857 (inactive)	-0.144 (inactive)	0.0765	-0.0815 (inactive)	1.21 (inactive)	0.616	0.199	-0.765	-0.12	0.399	-0.816	0.968	0.509 (inactive)	-0.191	-0.266	0.56 (inactive)
COc1ccc(COC(=O)NN=C2C[C@@H](O)[C@@H](O)[C@@H]3[C@@H]4C(=O)N(c5cccc(Oc6ccccc6)c5)C(=O)[C@@H]4CC[C@@H]23)cc1	-0.367 (inactive)	0.347	4.54 (inactive)	1.2 (inactive)	1.28 (inactive)	0.181 (inactive)	-0.313	1.32 (inactive)	0.56 (inactive)	1.02	0.226	-0.518	-0.826	0.754	0.196	-0.767	-0.0215 (inactive)	0.587	-0.442	0.166 (inactive)
CO[C@H]1COC(=O)CCC[C@@H](C)[C@H](OC)COC(=O)[C@@H](C)NC(=O)CC=C[C@@H]1C	0.312 (inactive)	-0.0969	-0.806 (inactive)	-0.912 (inactive)	0.565 (inactive)	-1.59 (inactive)	1.05	-1.18 (inactive)	-2.55 (inactive)	-1.3	-0.682	1.07	-0.796	0.0819	-1.04	1.95	1.34 (inactive)	0.246	-0.754	1.02 (inactive)
